Laboratory results from PubChem BioAssay (EPA / NIEHS).
Inconclusive results are not listed. Active and inactive are the calls of the source. How the source made its calls, unless noted: active means hit-call score of the fitted dose curve at least 0.9, where 1 is the maximum; inconclusive means response in the unintended direction; inactive means score below 0.9.

How the values were obtained:
[1] = CCTE_Mundy_HCI_hNP1_Casp3_7: CCTE's Caspase-Glo 3/7 Assay in human neuroprogenitor cells for Apoptosis, Mundy Lab (AID 2284240; active means hit-call score of the fitted dose curve at least 0.9, where 1 is the maximum; inactive means score below 0.9)
How it was run: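 Luminescent caspase-3/7 readout, 26.5 h post-dose, in human neural progenitor cells from WA09 embryonic stem cells. Cells grew 40–44 h at 37 °C, 5% CO2 before chemical addition. Activity analysed as signal increase over DMSO baseline.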

[2] = CCTE_Mundy_HCI_hNP1_CellTiter: CCTE's Cell Titer-Glo 2 Assay in human neuroprogenitor cells for Viability, Mundy Lab (AID 2284241);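 further: a hit is a drop in ATP luminescence versus DMSO meaning reduced viability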
How it was run: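 Viability read as luminescent ATP content (CellTiter-Glo, 30 min room temperature) twenty-four hours after dosing, relative to DMSO. Cells: WA09-derived hNP1 neuroprogenitors on poly-L-ornithine/laminin, plated 40 to 44 hours before chemical.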

[3] = CCTE_Mundy_HCI_Cortical_Synap_Neur_Matur_NeuronCount: CCTE's Synaptogenesis and Neurite Maturation Assay in rat cortical cells for Neuron Count, Mundy Lab (AID 2284242);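 further: neuron number from Hoechst nuclei and MAP2 staining by high-content imaging; hits reduce neuron count versus DMSO baseline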
How it was run: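 Rat cortical cultures; AraC DIV 5; chemical dosing + media change DIV 7 to DIV 12 (288.33 h readout). Fix, Hoechst, anti-MAP2/anti-synaptophysin immunostain; HCI neuron count vs DMSO baseline.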

Measured: AC50

CNCCC(Oc1ccc(C(F)(F)F)cc1)c1ccccc1 (stereo not drawn)
active: [1] 12.7 µM | [2] 20.7 µM | [3] 5.97 µM
